Assay outcomes: PubChem BioAssay, The Scripps Research Institute Molecular Screening Center
This is a sample that favours compounds with a hit; in the whole collection about 2.4% have one here.
UHRF1 MBD2 ctr: UHRF1 methylated DNA binding inhibitors, primary screen, counter-screen for MBD2 inhibitor project, biochemical, TR-FRET, human UHRF1, single concentration. E3 ubiquitin-protein ligase UHRF1 (Homo sapiens), Q96T88. UHRF1 binding to methylated oligo. inhibition, % at 4.4 µM. 0.75% of 370,000 active. AID 687016, 2013; in the data active = inhibition above about 21%;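 note: UHRF1 SRA domain binding a hemimethylated CpG hairpin DNA probe; 0% = median of test compound wells and 100% = reference inhibitor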
PLC-gamma1 inh: PLC-gamma1 enzyme inhibitors, primary screen, biochemical, fluorescence, purified enzyme; 1-phosphatidylinositol 4,5-bisphosphate phosphodiesterase gamma-1 (Homo sapiens), P19174; fluorogenic substrate; inhibition, % at 12.2 µM; 0.84% of 370,000 active; in the data active = inhibition above about 9.5%
Target sequence (P19174 whole entry, looked up): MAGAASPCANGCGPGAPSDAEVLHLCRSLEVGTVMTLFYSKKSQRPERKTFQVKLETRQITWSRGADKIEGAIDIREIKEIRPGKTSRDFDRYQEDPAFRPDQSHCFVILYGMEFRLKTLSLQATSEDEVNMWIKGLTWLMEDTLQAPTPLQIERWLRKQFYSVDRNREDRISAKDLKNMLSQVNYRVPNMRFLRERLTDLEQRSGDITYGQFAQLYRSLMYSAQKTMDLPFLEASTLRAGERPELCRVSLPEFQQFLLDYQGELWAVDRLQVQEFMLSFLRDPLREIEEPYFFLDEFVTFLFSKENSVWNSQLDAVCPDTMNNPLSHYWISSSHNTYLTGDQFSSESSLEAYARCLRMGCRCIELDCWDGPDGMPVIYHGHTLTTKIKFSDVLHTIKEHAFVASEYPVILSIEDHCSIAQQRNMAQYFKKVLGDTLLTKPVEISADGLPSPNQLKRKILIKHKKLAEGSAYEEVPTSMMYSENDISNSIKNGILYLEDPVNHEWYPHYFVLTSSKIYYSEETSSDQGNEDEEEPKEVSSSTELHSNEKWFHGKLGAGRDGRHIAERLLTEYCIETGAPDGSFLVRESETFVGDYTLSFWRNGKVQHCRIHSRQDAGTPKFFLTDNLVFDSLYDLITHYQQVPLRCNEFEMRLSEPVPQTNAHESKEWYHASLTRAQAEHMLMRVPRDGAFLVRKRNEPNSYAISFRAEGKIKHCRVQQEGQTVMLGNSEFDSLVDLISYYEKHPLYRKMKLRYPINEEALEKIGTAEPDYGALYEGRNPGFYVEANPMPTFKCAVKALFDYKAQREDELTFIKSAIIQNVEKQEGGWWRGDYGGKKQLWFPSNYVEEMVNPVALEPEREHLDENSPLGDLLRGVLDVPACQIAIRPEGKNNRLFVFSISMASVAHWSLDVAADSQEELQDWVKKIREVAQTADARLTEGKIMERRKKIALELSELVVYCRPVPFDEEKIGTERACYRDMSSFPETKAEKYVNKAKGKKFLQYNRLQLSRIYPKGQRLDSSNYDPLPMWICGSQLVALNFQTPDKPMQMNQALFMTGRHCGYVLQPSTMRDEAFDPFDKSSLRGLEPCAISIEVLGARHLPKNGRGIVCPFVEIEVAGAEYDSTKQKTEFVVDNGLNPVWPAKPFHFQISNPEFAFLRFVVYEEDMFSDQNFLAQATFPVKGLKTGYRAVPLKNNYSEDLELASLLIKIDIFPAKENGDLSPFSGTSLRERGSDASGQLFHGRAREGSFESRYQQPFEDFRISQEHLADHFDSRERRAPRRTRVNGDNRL
PLC-beta3 inh: human PLC-beta3 inhibitors, primary screen, biochemical, fluorescence; 1-phosphatidylinositol 4,5-bisphosphate phosphodiesterase beta-3 (Homo sapiens), Q01970; Purified PLC-beta3, fluorogenic substrate; inhibition, % at 12.2 µM; 0.18% of 370,000 active; in the data active = inhibition above about 11%;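 note: 0% = median of compound wells on plate and 100% = full blocker control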
MBD2 DNA inh: inhibitors of MBD2 binding to methylated DNA, primary screen, biochemical, TR-FRET, DNA-binding domain, human; Methyl-CpG-binding domain protein 2 (Homo sapiens), Q9UBB5; AID 686964, 2013; 0.31% of 370,000 active; inhibition, % at 4.4 µM; MBD2 binding to methylated oligonucleotide; in the data active = inhibition above about 13%
LEDGF integ inh: blockers of LEDGF/p75-dependent integrase strand transfer – biochemical, TR-FRET, high throughput, primary screen; TR-FRET IN-LEDGF/p75 DNA integration, Eu/Cy5; 0.64% of 370,000 active; HIV-1 integrase (with human LEDGF/p75); inhibition, % at 3.7 µM;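 active = inhibition above the screen-wide mean plus 3 SD, cut at about 13% in these data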;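 note: signal is the Cy5 over europium emission ratio at 671 and 618 nm; 0% = plate median of compound wells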
Active calls of the source: *; i = inactive; ! = a repeat was not active.

SMILES	UHRF1 MBD2 ctr	PLC-gamma1 inh	PLC-beta3 inh	MBD2 DNA inh	LEDGF integ inh
CCCCNc1ccc(C(F)(F)F)cc1S(=O)(=O)NCCc1ccc(F)cc1	23*	3	0	12	6
CN(C(=O)[C@@H]1CC=C[C@@H]2CCN(C3CCCCC3)C(=O)[C@@H]21)c1ccccc1	-3	1	6	-1	1
CCCCCCCCCCCC(=O)N/N=C/c1ccco1	27*	0	2	11	4
CN(C)C(=O)NCCCC#Cc1ccccc1	0	-1	2	-6	0
CCCn1nc(NC(=O)C(C)(C)C)c2cc3cc(OC)ccc3nc21	0	-282	-374	5	-4
COc1ccc(NC(=S)N2CCC(NC(=O)c3ccc(F)cc3)CC2)cc1	3	2	-4	-2	4
N#Cc1cccc(NC(=O)OCCN2C(=O)CCC23CCC(c2ccc(Cl)cc2)CC3)c1 (stereo not drawn)	-1	0	3	-1	1
Cc1cc(C)c(NS(=O)(=O)c2ccc3c(c2)oc(=O)n3C)c(C)c1	39*	0	0	-1	-1
COc1cc2c[n+](C)c3c4ccccc4ccc3c2cc1OC	-5	i	i	66*	4
O=C(O)C1=NN(c2cc(Cl)c(S(=O)(=O)O)cc2Cl)C(=O)C1	31*	15*	1	7	11
COC(=O)c1ccc2nc(-c3ccccc3)c(Cc3ccc(C)cc3)n2c1	17	-55	-71	0	-1
CCCCCSc1nc(C)c(CC(=O)O)c(=O)[nH]1	-1	3	3	-5	3
CN(CCc1ccccn1)C(=O)CCc1nnc(CCCc2ccccc2)o1	1	0	-2	3	0
CN(CC#CC1(O)c2ccccc2-c2ccccc21)Cc1ccccc1	23*	3	4	10	3
CCOC(=O)CC[C@H]1CC[C@]2(CCCN(C(=O)c3cccnc3)C2)O1	-1	-1	5	0	1
CC(C)c1ccc(NC(=O)CCNS(=O)(=O)c2cccc3nonc23)cc1	2	14*	8	-10	3
COc1ccc2cc3[n+](cc2c1OC)CCc1cc2c(cc1-3)OCO2	23*!	-67	-70	-15	0
CC1=C(O)C(=O)C(C2=C(O)C(=O)C(C)=C(O)C2=O)=C(O)C1=O	18	47*	4	0	1
COCCN(C(=O)C1CCCC1)c1c(N)n(Cc2ccccc2)c(=O)[nH]c1=O	1	1	-1	-1	3
CCCSc1nc2cc(C)c(C)cc2n1CC(C)O (stereo not drawn)	22*	-1	2	6	1
Cc1ccc(C)c(NS(=O)(=O)c2cc(C(=O)NCCSC3CCCCC3)ccc2C)c1	3	14*	2	-4	5
O=C(CSc1nnc(-c2cccs2)n1-c1ccccc1)N1CCCc2ccccc21	-5	-2	-1	0	-4
COc1ccc(-c2nnc(SCC(=O)N(C)C3CCS(=O)(=O)C3)n2CC(C)C)cc1 (stereo not drawn)	-1	2	2	-1	-3
CC12COC3(C(=O)Nc4ccc(F)cc4)CC1CCC32C (stereo not drawn)	4	0	-64	1	-3
CCOC(=O)c1ccc(NS(=O)(=O)c2ccc3[nH]c(=O)[nH]c3c2)cc1	-4	10*	3	2	5
SMILES	UHRF1 MBD2 ctr	PLC-gamma1 inh	PLC-beta3 inh	MBD2 DNA inh	LEDGF integ inh
COc1cccc(NC(=O)CN(C)C(=O)CNC(=O)c2sc3ccccc3c2Cl)c1	21*	1	-6	8	5
Clc1ccc(CN2CCN(N=Cc3ccncc3)CC2)cc1	-5	0	5	0	0
COc1ccccc1Sc1nc(-c2ccccc2)ncc1OC	48*	0	2	-3	4
O=C1CCC[C@H]2C[C@H](NCc3ccccc3Cl)CC[C@]23CCCN13	-1	-3	-2	4	-2
CCCC(=O)Nc1cc(C)c2c(=O)oc3ccccc3c2n1	0	-5	-10	1	-4
CCS(=O)(=O)Nc1ccc2c(c1)C(=O)N(C)[C@@H]1CC[C@H](CC(=O)N[C@@H]3CCN(Cc4ccccc4)C3)O[C@H]1CO2	5	3	-2	7	-1
CCC(=O)NC(c1cccs1)c1cc([N+](=O)[O-])c2cccnc2c1OC (stereo not drawn)	-1	18*	-3	-14	7
CCOC(=O)c1ccc2ncc(C(=O)OCC)c(NCCCN3CCOCC3)c2c1	6	-7	-10	2	-5
CC[C@@]1(O)C(=O)OCc2c1cc1n(c2=O)Cc2cc3c(CN(C)C)c(O)ccc3nc2-1	-18	i	i	-7	3
O=C(CN1CCCCCCC1)Nc1cc(Cl)cc(Cl)c1	57*	6	0	-5	4
CN(Cc1ccc(Cl)c(Cl)c1)C(=O)C1CSC2(C)CCC(=O)N12 (stereo not drawn)	28*	-1	-6	0	2
CCCn1nc(C(=O)NCCN2CCOCC2)c2ccccc2c1=O	-3	4	0	-2	-3
Cc1ccc(OCC(O)Cn2c(=N)n(Cc3ccccc3)c3ccccc32)cc1 (stereo not drawn)	-3	2	2	-3	1
COc1ccc(N2CCN(C(=O)CN(c3ccc(OC)cc3)S(=O)(=O)c3ccccc3)CC2)cc1	31*	0	-7	8	6
Cc1ccc(CNC(=O)CCCc2ccccc2)cc1	-2	1	-8	1	3
CC1(C)CC(=O)C=C(C#CC2CC2)C1	23*	-3	0	6	-1
CCCc1nc2c(C)cc(Br)cn2c1Cc1cccc(Cl)c1	24*	-5	-8	9	0
CCN(CCCn1c(=S)[nH]c2ncccc2c1=O)c1ccccc1	2	7	3	2	2
